Source: PubChem (The Scripps Research Institute Molecular Screening Center)
The list is not random: actives were taken first. Their share in the collection is about 1.7%.
PAD4 inh: PAD4 (human) enzyme inhibition; recombinant PAD4, RCA probe fluorescence polarization; inhibition, % at 6.36 µM; 330,000 tested, 0.41% active; AID 485272;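 active means percent inhibition above a cutoff equal to the mean of all tested compounds plus 3 SD, cut at about 15% in these data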;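 further: 0% = PAD4 with RCA probe and DMSO and 100% = probe without PAD4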
LYPLA2 inh: counter-screen for PME1 inhibitors: inhibitors of human LYPLA2 | O95372 | recombinant LYPLA2, FP-Rh probe fluorescence polarization | inhibition, % at 5.9 µM | 320,000 tested, 0.38% active;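 active means inhibition above the screen-wide mean plus 3 SD, limit set per campaign, cut at about 26% in these data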;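 further: 0% = LYPLA2 with DMSO and 100% = wells lacking LYPLA2 enzyme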
PME-1 primary: PME-1 (human) inhibition. recombinant PME-1, FP-Rh probe fluorescence polarization. inhibition, % at 5.9 µM. 320,000 tested, 0.53% active;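 active means inhibition above the campaign mean of all compounds plus 3 SD, cut at about 26% in these data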;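 further: competitive labeling of PME-1 active site by serine hydrolase directed probe; 0% = PME-1 with DMSO and 100% = wells lacking PME-1 enzyme; inhibitors block probe labeling so polarization falls and inhibition rises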
Target sequence (Q9Y570 whole entry, looked up): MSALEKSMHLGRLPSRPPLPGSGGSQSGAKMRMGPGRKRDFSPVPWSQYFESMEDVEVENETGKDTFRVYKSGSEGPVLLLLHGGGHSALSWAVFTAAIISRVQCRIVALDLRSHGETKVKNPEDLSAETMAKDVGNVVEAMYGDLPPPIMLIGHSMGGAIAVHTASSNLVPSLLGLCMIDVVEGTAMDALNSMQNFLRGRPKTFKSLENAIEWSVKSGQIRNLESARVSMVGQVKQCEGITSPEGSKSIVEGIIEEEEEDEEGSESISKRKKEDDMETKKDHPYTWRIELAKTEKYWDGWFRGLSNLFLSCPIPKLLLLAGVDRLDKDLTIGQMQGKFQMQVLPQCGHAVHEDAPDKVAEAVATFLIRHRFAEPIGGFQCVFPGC
LYPLA1 counter: blocks human lysophospholipase 1, a PME1 counter-screen; O75608; recombinant LYPLA1, FP-Rh probe fluorescence polarization; inhibition, % at 5.9 µM; 320,000 tested, 0.16% active;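 active means inhibition above the mean of all tested compounds plus 3 SD, set per campaign, cut at about 14% in these data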;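 further: inhibitors block serine hydrolase probe labeling of LYPLA1 so polarization falls; 0% = enzyme with DMSO and 100% = wells lacking LYPLA1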
GSTO1 inh: GSTO1 inhibition, counter-screen for RBBP9 inhibitors; inhibition, % at 5.96 µM; AID 1974; 300,000 tested, 1.1% active; P78417; recombinant GSTO1, activity-based probe fluorescence polarization;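 active means inhibition above the campaign mean inhibition plus 3 SD, cut at about 35% in these data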;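 further: 0% = GSTO1-1 with DMSO and 100% = wells lacking GSTO1-1 enzyme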
Target sequence (P78417 whole entry, looked up): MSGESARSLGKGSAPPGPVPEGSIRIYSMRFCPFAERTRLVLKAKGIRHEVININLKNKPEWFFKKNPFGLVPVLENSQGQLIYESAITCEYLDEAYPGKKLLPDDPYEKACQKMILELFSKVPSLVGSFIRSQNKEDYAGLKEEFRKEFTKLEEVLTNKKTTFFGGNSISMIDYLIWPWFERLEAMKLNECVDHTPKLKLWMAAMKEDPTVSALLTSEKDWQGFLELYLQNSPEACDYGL
Fam108B inh: blocks mouse Fam108B hydrolase in RBBP9 counter-screen | recombinant Fam108B, FP-Rh probe fluorescence polarization | inhibition, % at 9.51 µM | 300,000 tested, 0.33% active | AID 1947;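 active means inhibition above the screen mean inhibition plus 3 SD, computed separately per campaign, cut at about 18% in these data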;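 further: inhibitors lower polarization as less probe binds the enzyme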
PAD4 FP conf: PAD4 (human) inhibition, confirmed | shares compounds with PAD4 inh | 1,200 tested, 28% active | recombinant PAD4, RCA probe fluorescence polarization | inhibition, % at 6.36 µM | AID 488796;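 active means mean inhibition across replicates above the hit cutoff set by the earlier primary screen, cut at about 15% in these data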;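 further: inhibitors block active-site labeling by the probe so polarization falls; 0% = PAD4 with probe and DMSO and 100% = probe without PAD4 enzyme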
Active calls of the source: *; x = not tested or not shown; + = active, no number.

SMILES | PAD4 inh | LYPLA2 inh | PME-1 primary | LYPLA1 counter | GSTO1 inh | Fam108B inh | PAD4 FP conf
COc1ccc(-n2c(N)c(C(=O)NCC3CCCO3)c3nc4ccccc4nc32)c(OC)c1 (centres undefined) | -12 | 1 | 13 | 1 | 18 | 4 | x
Cc1nc2c(Cl)cccc2[nH]1 | 0 | 5 | 1 | 7 | -3 | -1 | x
CC(C)C1OC2(C)OC(=N)C1(C#N)C(C#N)(C#N)C2c1ccccc1 (centres undefined) | 19* | 7 | 12 | 11 | 11 | 12 | 16*
N#Cc1ccc(/C=N/NC(=S)Nc2ccc(S(=O)(=O)N3CCOCC3)cc2)cc1 | -3 | 4 | -1 | 0 | -15 | -1 | x
CCOC(=O)C1(C)C=C(Nc2ccc(OC)cc2)C(=O)N1c1ccc(OC)cc1 (centres undefined) | -4 | 1 | 2 | 1 | 1 | 1 | x
O=C1NN(c2cccc(Br)c2)C(=O)/C1=C\c1ccc(O)cc1 | 0 | 16 | 7 | 2 | 20 | 4 | x
O=C(CSCc1ccccc1Cl)NCCSc1ccccn1 | 16* | 3 | -4 | 0 | 7 | -2 | 1
CC(C)C[C@@H](CNC(=O)OC(C)(C)C)NC(=O)c1nc[nH]c1C(=O)N[C@@H](CC(C)C)C(=O)CNC[C@H](CC(C)C)NC(=O)c1nc[nH]c1C(=O)N[C@@H](Cc1c[nH]c2ccccc12)C(=O)OC(C)(C)C | 2 | x | x | x | x | x | x
Cc1ccc(S(=O)(=O)N(C(=O)c2ccco2)c2cc3sc(=O)oc3c3ccccc23)cc1 | 21* | 0 | 4 | 0 | 66* | 7 | 9
COC(=O)c1sccc1NC(=O)c1ccc(OC)cc1OC | 25* | -2 | 0 | -1 | 0 | 0 | -4
O=C1CC(Nc2ccc(N3CCOCC3)cc2)C(=O)N1c1ccccc1F (centres undefined) | 16* | 15 | -7 | 5 | 5 | 1 | 9
CC(NC(=O)c1ccccc1F)c1nnc(SCC(=O)Nc2nnc(C3CC3)s2)n1C (centres undefined) | -11 | 8 | 4 | 5 | 6 | -1 | x
COc1ccc2c(c1)oc(=O)c1ccccc12 | 15* | 6 | -4 | -1 | 10 | -1 | 23*
CCCCC1=CC2=C(c3ccco3)C(=O)C(C)(OC(=O)c3ccc(OC)cc3)C(=O)C2=CN1CCCOC(C)C (centres undefined) | -2 | -2 | -3 | -2 | 6 | 6 | x
CCOCCCNC(=S)N(CCO)Cc1cc2cc3c(cc2[nH]c1=O)OCCO3 | 23* | 2 | -4 | -2 | 9 | 0 | 3
CC1SC(=S)N(c2ccc(N(C)C)cc2)C1=O (centres undefined) | 15* | 5 | 3 | -3 | 15 | -4 | 3
CN1CC=C2C(C#N)=C(N)C(C#N)(C#N)C(c3ccsc3)C2C1 (centres undefined) | 15* | 4 | -2 | 4 | -1 | 0 | 6
COC(=O)c1cc(C)nc(Sc2ccccc2N)n1 | 68* | 3 | 3 | 1 | 3 | -2 | 78*
COc1ccc(NC(=O)CCCn2nc(C)c3c(C)n(-c4ccccc4)nc3c2=O)cc1 | -8 | 6 | 2 | -1 | 2 | 1 | x
c1ccc2oc(C3=NNC(=NC4CC4)SC3)cc2c1 | 21* | -4 | -3 | -7 | -2 | -2 | 8
COc1ccc(S(=O)(=O)N2CCN(C(=O)c3cc(-c4ccc(C)cc4)n[nH]3)CC2)cc1 | 0 | -5 | 0 | -3 | -3 | -3 | x
Cc1ccc(P(=O)(CSC(=N)N)c2ccc(C)cc2)cc1 | 24* | 5 | 1 | 1 | 5 | 4 | 18*
N#CCCN(C(=O)Cn1nc(C(=O)O)c2ccccc2c1=O)c1ccccc1 | 103* | -2 | -3 | -1 | 5 | -3 | 0
CCOc1ccc(C(C(=O)NCC2CCCO2)N(Cc2cccs2)C(=O)c2snc(C(N)=O)c2N)cc1 (centres undefined) | -3 | -5 | -3 | -1 | 3 | -1 | x
CCO/C(=C/c1sc2ccc(OC)cc2[n+]1CCCS(=O)(=O)[O-])CC | 19* | 10 | -4 | 3 | -5 | 4 | 5
SMILES | PAD4 inh | LYPLA2 inh | PME-1 primary | LYPLA1 counter | GSTO1 inh | Fam108B inh | PAD4 FP conf
COC(=O)c1cc(NC(=O)CC2C(=O)NCCN2C(=O)c2ccccc2)cc(C(=O)OC)c1 (centres undefined) | 16* | -3 | -6 | -6 | 5 | -1 | -3
O=c1[nH]nc(-c2ccc(OCc3ccc(Cl)cc3Cl)cc2)o1 | 89* | -4 | -3 | 2 | 11 | -1 | -2
O=C(CCNC(=O)c1ccc([N+](=O)[O-])cc1)NNC(=O)c1ccccc1F | -6 | 2 | -7 | -4 | x | x | x
Nc1nonc1-n1nnc(C(=O)N/N=C/c2cccnc2)c1CSC1=NCCS1 | 35* | -8 | 0 | 0 | -17 | -8 | 10
Cn1c(/C(C#N)=C/c2ccc(-c3ccc(S(N)(=O)=O)cc3)o2)nc2ccccc21 | 28* | 8 | 5 | 11 | -13 | 2 | 21*
COc1cccc(/C=N/n2nnnc2N)c1OCC#N | 4 | -1 | 4 | -4 | -15 | 4 | x
Cc1cc(-c2nnc(SCC(=O)Nc3ccc(F)c(F)c3)n2N)n[nH]1 | 52* | 1 | 0 | -4 | -1 | 1 | 5
COCCOC(=O)c1c(N)n(CCCN2CCOCC2)c2nc3ccccc3nc12 | -5 | 0 | 7 | -1 | 7 | 1 | x
COc1cccc(NC(=O)CN(C)C(=O)C23CC4CC(CC(Cl)(C4)C2)C3)c1 | + | -7 | 0 | -3 | x | x | -4
O=C(Nc1ccc(S(=O)(=O)Nc2ncccn2)cc1)c1ccc2ncsc2c1 | 18* | 1 | -7 | -3 | -6 | -4 | 10
O=C(Nc1nc(-c2ccc(S(=O)(=O)N3CCOCC3)cc2)cs1)c1ccccc1 | 15* | -37 | -34 | -30 | -14 | -31 | 19*
O=C(NC1CCCC1)c1cccc(Oc2ccccc2)c1 | 9 | 9 | 4 | 0 | 3 | -2 | x
Cc1ccc(C2=NN=C(NC(=O)CSc3nc(C)cc(C)n3)SC2)cc1 | 71* | -2 | 2 | -7 | 2 | 1 | 68*
N#Cc1cc(N)ccc1-n1cccc1 | -7 | 8 | 4 | 3 | 7 | 0 | x
COc1ccc(CCNC(=O)COC(=O)c2ccc(C)s2)cc1 | 81* | 3 | 5 | 0 | x | x | -4
Cc1ccc(S(=O)(=O)N(C)CC(=O)O/N=C(\N)c2ccccn2)cc1 | -4 | 6 | 5 | 3 | -4 | 1 | x
COc1ccc(CCNC(=O)COc2nsnc2N2CCOCC2)cc1OC | 44* | 3 | 2 | -3 | -10 | 2 | -3
O=c1oc2ccc(NS(=O)(=O)c3cccc4cccnc34)cc2s1 | 36* | 2 | 8 | -4 | 31 | 5 | 23*
